Active and inactive are the calls of the source. How the source made its calls: active means hit-call score of the fitted dose curve at least 0.9, where 1 is the maximum; inactive means score below 0.9.

The assay relates to TTR (gene 7276). Nature of the assay: CCTE_GLTED_hTTR_0.125uM: CCTE's human Transthyretin (hTTR) Inhibition Assay, with 0.125uM TTR, Great Lakes Toxicology and Ecology Division (GLTED) Lab (AID 2284431).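 Further: hits lower the fluorescence signal relative to DMSO baseline.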 Summed up:
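TTR 0.125uM + test chemical, 2 h; ANSA probe displacement; ex 380/em 475 fluorescence; signal loss vs DMSO control.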
Take `CCC(C)c1ccc(O)cc1` (stereo unspecified): the AC50 was 4.66 µM (active).

In the case of `Cc1cc(N=Nc2ccccc2C)ccc1N`, the AC50 was 0.0179 µM (active).

Regarding `c1ccc(N=Nc2ccccc2)cc1`, the AC50 is 28 µM (active).

With `CS(=O)(=O)NC(=O)c1cc(Oc2ccc(C(F)(F)F)cc2Cl)ccc1[N+](=O)[O-]`, the AC50 is 6.19 µM (active).

As for `Nc1ccc(Oc2ccc(N)cc2)cc1`, the AC50 was 17.7 µM (active).

For the compound `Nc1cc(Cl)cc(C(=O)O)c1Cl`, the AC50 was 8.24 µM (active).

For the compound `c1ccc(NNc2ccccc2)cc1`, the AC50 was 33.3 µM (active).

Turning to `CCNS(=O)(=O)C(F)(F)C(F)(F)C(F)(F)C(F)(F)C(F)(F)C(F)(F)C(F)(F)C(F)(F)F`, the AC50 was 1.05 µM (active).

Take `Brc1ccc(Oc2ccccc2)cc1`: the AC50 is 50 µM (active).

For `[Cl-].[Cl-].[Hg+2]`, the AC50 is 6.05 µM (active).

For the compound `Nc1ccc(N=Nc2ccccc2)cc1`, the AC50 is 0.593 µM (active).

Values taken from PubChem BioAssay (EPA / NIEHS).
